# Bioassay records as filed in PubChem.
# Rows were chosen to be rich in hits. Some 2.7% of all compounds tested hit in one or more screens of this group.
# GLP-1R inv ag: acts as inverse agonist at human GLP-1 receptor. P43220. HEK293 GLP-1R CRE-luciferase, luminescence, 24 h; GLP-1R form is constitutively active. Potency, µM (doses to about 38.3 µM), for the others: at the top dose activity change, negative = inhibition, hits mostly inhibitors. hit rate 1.6% among 410,000; note: potency is the fitted concentration of half-maximal effect; % is set by controls: 0 for no effect and ±100 for the full control effect; nearly all actives have a fitted effect of over 55% in size
#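 Inverse agonism was detected as reduced cAMP-driven luciferase luminescence after 24 h compound treatment. The cells were HEK293 clones expressing constitutively active human GLP-1R with the reporter. Reporter-only and GPR119 cell lines served as counterscreen controls.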
# GLP-1R agonist: GLP-1 receptor (human) agonism; P43220; HEK293 GLP-1R CRE-luciferase, luminescence, 4-6 h; cells express a hypersensitive GLP-1R form; Potency, µM (titrated, usually from 45.6 µM), inactives show at the highest dose activation, usual class: activators; hit rate 0.007% among 380,000; AID 624172; note: potency is the fitted concentration of half-maximal effect; % of control where 0% means no effect
# TrxR1 substrate: rat thioredoxin reductase 1 substrate activity; O89049; purified TrxR1 substrate turnover, NADPH consumption readout; Potency, µM (series often up to 114 µM), without a hit: top-dose activity change, negative = substrate turnover; hit rate 0.01% among 390,000; AID 588456; note: potency is the fitted concentration of half-maximal effect; % is set by controls: 0 for no effect and ±100 for the full control effect; nearly all actives have a fitted effect of over 50% in size
# Target sequence (O89049 whole entry, looked up): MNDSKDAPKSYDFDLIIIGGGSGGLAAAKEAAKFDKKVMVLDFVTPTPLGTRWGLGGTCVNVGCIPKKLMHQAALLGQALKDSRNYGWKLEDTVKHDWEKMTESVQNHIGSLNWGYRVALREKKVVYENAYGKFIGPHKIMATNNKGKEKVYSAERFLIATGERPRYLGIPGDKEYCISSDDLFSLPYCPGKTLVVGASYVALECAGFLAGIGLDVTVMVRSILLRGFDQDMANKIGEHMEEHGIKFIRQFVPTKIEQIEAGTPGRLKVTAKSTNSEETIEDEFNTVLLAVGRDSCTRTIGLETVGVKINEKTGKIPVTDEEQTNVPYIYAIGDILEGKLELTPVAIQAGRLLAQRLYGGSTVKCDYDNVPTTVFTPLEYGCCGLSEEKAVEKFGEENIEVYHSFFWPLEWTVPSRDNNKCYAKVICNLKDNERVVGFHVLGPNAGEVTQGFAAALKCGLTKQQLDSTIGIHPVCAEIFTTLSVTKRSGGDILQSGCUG
#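 Rat TrxR1, dispensed at 90 nM, was prereduced with 400 uM NADPH (final) for 5 min at ~22 deg C, then incubated with compound 15 min before 400 uM selenite. A first-read NADPH fluorescence drop versus no-compound background flagged substrates.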
# rTrxR1 inhibitor: inhibitors of rat thioredoxin reductase 1 | recombinant rTrxR1, NADPH fluorescence consumption, selenite substrate | Potency, µM (series often up to 114 µM), for the others: at the highest dose activity change, negative = inhibition, usual class: inhibitors | hit rate 1% among 390,000 | AID 588453; note: potency is the fitted concentration of half-maximal effect; % is set by controls: 0 for no effect and ±100 for the full control effect; nearly all actives have a fitted effect of over 65% in size
#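 Rat TrxR1 (90 nM in the dispensed reagent) was pre-reduced with 400 uM NADPH for 5 min at room temperature, then incubated with compound for 15 min. After 400 uM selenite was added, NADPH fluorescence (Ex 340/Em 450 nm) was followed for 8 min.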
# GLP1R cytotox: cytotoxicity in counter-screen for GLP-1R inverse agonists; HEK293 cAMP-luciferase reporter cells, luminescence, 24 h; Potency, µM (highest dose often 38.3 µM), for inactives: at the top dose activity change, negative = inhibition, usual class: inhibitors; hit rate 0.13% among 410,000;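 note: loss of luciferase light is scored as toxicity; potency is the fitted concentration of half-maximal effect; % is set by controls: 0 for no effect and ±100 for the full control effect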
#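 To flag toxic compounds, the library was rerun on cells for 24 hr at 37 deg C and 5% CO2. Viability-linked luminescence was captured 12 min after adding luciferase detection reagent.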
# IDH1 R132H inh: blocks human mutant IDH1 R132H enzyme | hit rate 0.093% among 390,000 | IDH1-R132H enzyme, NADPH consumption, diaphorase/resazurin fluorescence | Potency, µM (top dose mostly 76.6 µM), without a hit: top-dose activity change, negative = inhibition, actives largely listed as inhibitors; note: potency is the fitted concentration of half-maximal effect; % is set by controls: 0 for no effect and ±100 for the full control effect; nearly all actives have a fitted effect of over 65% in size
#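 IDH1-R132H (0.5 ug/mL) preincubated 30 min with compound, then NADPH (0.016 mM) and alpha-KG (2 mM) added; 80 min at RT, pH 7.5. Remaining NADPH coupled via diaphorase/resazurin to fluorescence (540/590 nm); concentration-response curves normalized to no-enzyme control.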
# Resorufin autofl: autofluorescence interference, mutant IDH1 hit counter-screen. shares compounds with IDH1 R132H inh. Resorufin detection reagent fluorescence interference, cell-free. inhibition of signal, % at 51.2 µM. 750 tested, under 10 active;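 note: 0% = wells with normal resorufin and full inhibition = wells lacking resorufin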
# WT IDH1 inh: selectivity of mutant IDH1 inhibitors: human wild-type IDH1 | shares compounds with IDH1 R132H inh | WT IDH1 enzyme, NADPH diaphorase/resazurin fluorescence | Potency, µM (highest dose often 115 µM), for the others: at the highest dose activity change, negative = inhibition, actives largely listed as inhibitors | hit rate 9% among 750 | AID 623995;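 note: potency is the fitted concentration of half-maximal effect; 0% = full WT IDH1 enzyme control and full inhibition = no enzyme wells; nearly all actives have a fitted effect of over 55% in size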
# mIDH1 confirm: mutant IDH1 (human) inhibition, confirmed | hit rate 83% among 750 | shares compounds with IDH1 R132H inh | AID 624002 | IDH1 R132H enzyme, NADPH diaphorase/resazurin fluorescence | Potency, µM (series often up to 76.6 µM), for the others: at the highest dose activity change, negative = inhibition, hits mostly inhibitors; note: potency is the fitted concentration of half-maximal effect; nearly all actives have a fitted effect of over 50% in size
# The depositor's hits bear a star; ? = inconclusive; nt = not tested or not shown; [ ] = remark or other dose. Calls come from the whole dose curve; as a rule, active = well fitted curve in the direction sought with a large enough effect; inconclusive = small, poorly fitted or top-dose-only effect, or another doubt; inactive = no such curve, though single readings can be large; an effect the other way counts as inactive or inconclusive.
SMILES,GLP-1R inv ag,GLP-1R agonist,TrxR1 substrate,rTrxR1 inhibitor,GLP1R cytotox,IDH1 R132H inh,Resorufin autofl,WT IDH1 inh,mIDH1 confirm
CC(C)CCNC(=O)C(c1ccc(O)cc1)N(C(=O)C1COc2ccccc2O1)c1cccc(O)c1 (stereo unspecified),?,-4.9%,8.2%[11.4 µM],15.1%[11.4 µM],-9.4%,?,6.2,13.7%,?
CCC(=O)N1c2ccccc2CC1C(=O)NCc1cccc(C)c1 (stereo unspecified),-7.6%,nt,-6.6%[57.1 µM],3.9%[57.1 µM],7.1%,20.3%,nt,nt,nt
CCCSc1oc(-c2cccs2)nc1S(=O)(=O)c1ccc(Cl)cc1,?,nt,-4.5%,-9.7%,30.8%,1.8%,nt,nt,nt
COCCc1nn2c(=O)cc(COC(=O)c3ccccc3C)nc2s1,18.1%,nt,3.2%[57.1 µM],10.9%[57.1 µM],6.0%,0.0%,nt,nt,nt
CCC(=O)N(CCC1(c2ccccc2OC)CCOC(C(C)C)C1)Cc1ccco1 (stereo unspecified),?,6.9%,-9.2%,11.3%[57.1 µM],3.0%,?,2.6,7.3%,39.8µM*
CC1=C(C(=O)NCc2cccc(Cl)c2)C2(CCCCCC2)OC1=O,?,nt,-2.9%,-3.7%,-9.1%,25.7%,nt,nt,nt
COc1ccc(C(=O)NCc2ccc3c(c2)CCN3C(=O)c2ccncc2)cc1,-8.1%,nt,-8.6%[57.1 µM],2.9%[57.1 µM],-0.1%,0.0%,nt,nt,nt
Cc1ccccc1S(=O)(=O)N1CCN(c2nc(-c3cccs3)nc3ccccc23)CC1,nt,nt,-1.4%,5.3%,nt,nt,nt,nt,nt
Cc1ccc2nc3c(nc2c1C)C(O)=C3O,2.6%,0.5%,1.6%[57.1 µM],8.91µM*,-4.4%,?,-5.8,62.8%,44.7µM*
COC(=O)c1nc(NC(=S)NC(=O)c2cccs2)sc1C,-5.1%,1.2%,8.7%[57.1 µM],-0.8%[57.1 µM],-7.8%,3.3%,nt,nt,nt
Cc1ccccc1CNC(=O)Cc1csc2ccccc12,-14.7%,nt,0.1%,-2.0%,-3.8%,nt,nt,nt,nt
CC1CCC(C(O)(C(=O)c2ccccc2)c2ccccc2)C(=O)C1 (stereo unspecified),-77.2%,-6.7%,nt,nt,1.3%,-4.7%,nt,nt,nt
COC(=O)[C@@]12CCCCN1[C@H](c1ccc(-c3ccc(OC)cc3)c(OC)c1)[C@@H]1C(=O)N(C)C(=O)[C@@H]12,?,-0.2%,4.6%,-15.5%,-19.9%,35.5µM*,4.1,5.1%,5.01µM*
Cc1cc2nc(-c3ccc(Br)cc3)cc(C(F)(F)F)n2n1,5.6%,nt,10.7%,5.6%,17.6%,-3.1%,nt,nt,nt
O=C(NC1CCCCC1)C(c1ccco1)N(Cc1cccs1)C(=O)Cn1nnc2ccccc21 (stereo unspecified),?,0.8%,13.0%,36.4%,-22.0%,?,-3.0,-2.2%,11.2µM*
CSc1ccccc1CNc1nc(NCC2CC2)nc2ccsc12,?,-0.2%,nt,nt,?,nt,nt,nt,nt
CCN(CC)C(=O)c1sc2c(c1C)c(=O)n(CCc1ccccc1)c(=O)n2Cc1ccc(F)cc1Cl,6.3%,nt,-5.7%[57.1 µM],-12.2%[57.1 µM],-5.0%,-28.9%,nt,nt,nt
COc1ccccc1N(C(=O)c1snc(C(N)=O)c1N)C(C(=O)NCc1ccccc1)c1ccc(O)cc1 (stereo unspecified),14.7%,17.9%,31.5%,35.0%,12.6%,58.5µM*,6.2,-1.5%,22.4µM*
COc1cccc(NCc2nnc3n2CCCCC3)c1,5.7%,6.6%,0.5%[57.1 µM],8.3%[57.1 µM],-2.9%,9.0%,nt,nt,nt
COc1ccc(CN(Cc2nc3ccccc3c(=O)[nH]2)C(=O)NC2CCCCC2)cc1,-4.5%,3.2%,1.8%,10.4%,-14.2%,?,4.2,-5.0%,28.2µM*
CCCN(CCC)S(=O)(=O)c1ccc(N2CCCC2=O)c([N+](=O)[O-])c1,-7.4%,12.9%,3.0%,11.8%,4.5%,2.5%,nt,nt,nt
Cc1ccc(O)c(-c2n[nH]c3c2C(c2ccc(F)cc2)N(Cc2ccco2)C3=O)c1 (stereo unspecified),?,nt,-4.8%,-0.2%,-16.1%,39.8µM*,-6.2,-14.3%,28.2µM*
CCc1sc(Nc2cccc(Cl)c2C)nc1-c1cc2cccc(OC)c2oc1=O,0.4%,nt,-1.3%[57.1 µM],15.6%[57.1 µM],3.9%,-9.3%,nt,nt,nt
COc1cccc(CNC(=O)c2oc3c(c2C)-c2nn(Cc4cccc(Cl)c4)cc2CC3)c1OC,?,nt,0.3%,12.9%,1.4%,0.0%,nt,nt,nt
COc1ccc(N=C2S/C(=C\c3ccc(OC(C)C(=O)O)c(OC)c3)C(=O)N2CCc2c[nH]c3ccccc23)cc1 (stereo unspecified),?,2.3%,-4.1%,0.6%,?,?,-2.2,?,28.2µM*
SMILES,GLP-1R inv ag,GLP-1R agonist,TrxR1 substrate,rTrxR1 inhibitor,GLP1R cytotox,IDH1 R132H inh,Resorufin autofl,WT IDH1 inh,mIDH1 confirm
CC1=C(C(=O)Nc2ccccc2F)C(c2ccsc2)C2=C(CC(C)(C)CC2=O)N1 (stereo unspecified),?,3.8%,14.1%,2.7%,-12.7%,-1.6%,nt,nt,nt
Clc1ccc(-c2csc3ncnc(Sc4nnnn4-c4ccccc4)c23)cc1,nt,nt,-6.4%[0.0914 µM],3.7%[0.0914 µM],nt,nt,nt,nt,nt
C/C=C(/C)C(=O)OC(C)(C)[C@@H]1Cc2c(ccc3ccc(=O)oc23)O1,?,14.9%,186.8%,-23.4%,18.3%,13.4%,nt,nt,nt
CC(=O)c1cccc(NCC(=O)c2ccc(C)c([N+](=O)[O-])c2)c1,-6.9%,5.3%,8.0%,5.6%,-7.3%,16.5µM*,4.5,258.7%,39.8µM*
CCCS/C(N)=N/N=C/c1cc(C)ccc1O,?,?,-5.3%,-11.4%,-16.0%,12.8%,nt,nt,nt
CCOc1cc(CNc2ccc(O)cc2)cc(Br)c1OCc1ccccc1,-6.1%,5.0%,-2.8%,-1.4%,-15.2%,12.3%,nt,nt,nt
